Pf growth 48h: Primary qHTS for delayed death inhibitors of the malarial parasite plastid, 48 hour incubation; P. falciparum luciferase growth in erythrocytes, 48 h; Potency, µM (series often up to 28.7 µM), inactives show at the top dose activity change, negative = inhibition, hits mostly inhibitors; 310,000 tested, 5.9% active; AID 504832, 2011; further: potency means the concentration at half of the fitted maximal effect; on the % scale 0 is the no-effect control and ±100 the full control effect
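Luciferase-expressing parasites in RBCs, 2% Hct / 0.1% parasitemia final; RPMI 1640 + 0.5% Albumax; 37 C, 5% CO2, one generation; luminescence read-out, lower signal = inhibition.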
Shiga toxin inh: A qHTS for Small Molecule Inhibitors of Shiga Toxin; Vero cells, Shiga toxin protein synthesis inhibition reporter; inhibition, % at 38.7 µM; 290,000 tested, 9.2% active; in the data active means inhibition mostly above about 28%, no sharp cut-off; inactive means mostly below about 43%; further: 0% is about no effect
Cycloheximide cs: Cycloheximide Counterscreen for Small Molecule Inhibitors of Shiga Toxin; cell reporter, cycloheximide protein synthesis inhibition counterscreen; max response, %; 300,000 tested, 12% active; in the data active means max response mostly above about 13%, no sharp cut-off; inactive means mostly below about 14%; further: read at 38.3 µM for the half of the compounds with a filed dose; 0% is about no effect
Pf growth 96h: Primary qHTS for delayed death inhibitors of the malarial parasite plastid, 96 hour incubation | 320,000 tested, 6.9% active | P. falciparum luciferase reporter growth, 96 h | Potency, µM (doses to about 28.7 µM), for the others: at the top dose activity change, negative = inhibition, actives largely listed as inhibitors | AID 504834, 2011; further: potency means the concentration at half of the fitted maximal effect; on the % scale 0 is the no-effect control and ±100 the full control effect
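Plates of compound plus infected erythrocytes (2% hematocrit, 0.05% parasitemia final) incubate 96 hours, 37 C, 5% CO2. Detection reagent added; reduced luminescence from the parasites' luciferase reporter flags inhibition.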
An asterisk follows results filed as active; [ ] = dose if it differs, or a comment. Only some compounds are listed: those with a hit (about 21% of all), similar ones and a draw of the others. Unless noted, the call rests on the fitted dose curve; in most records, active means well fitted inhibition curve with a large enough effect; inconclusive means small, poorly fitted or top-dose-only effect, or another doubt; inactive means no such curve, though single readings can be large or run the other way.

How did O=C(Cn1cc2c(n1)CCCCC2)Nc1c(F)c(F)cc(F)c1F do in these assays?
Shiga toxin inh: -13; Cycloheximide cs: -5; Pf growth 96h: 15µM*

Results for CCOc1ccc(NC(=O)c2ccc(-n3cccn3)nc2)cc1 ?
Pf growth 48h: -8%; Shiga toxin inh: -8; Cycloheximide cs: 1; Pf growth 96h: 103%

How did CC(=O)n1cc([C@H]2C=C(C(=O)N3CCN(Cc4ccccc4)CC3)O[C@@H](OCc3ccc(CO)cc3)C2)c2ccccc21 do in these assays?
Pf growth 48h: inconclusive; Shiga toxin inh: -3; Cycloheximide cs: -2; Pf growth 96h: 2.9µM*

Results for CN1CCN(CCCNC(=O)c2ccc(Cn3c(=S)[nH]c4ccc(Br)cc4c3=O)cc2)CC1 ?
Pf growth 48h: inconclusive; Shiga toxin inh: 14; Cycloheximide cs: 6; Pf growth 96h: 1%

What do the screens show for `O=C(Nc1cccc(Cl)c1)c1cccc(N2C(=O)C3CC=CCC3C2=O)c1` (stereo not given)?
Pf growth 48h: inconclusive; Shiga toxin inh: 9; Cycloheximide cs: 6; Pf growth 96h: 7%

What do the screens show for `Cc1cc(C)n(-c2ccc(S(=O)(=O)N3CCOCC3)cc2[N+](=O)[O-])n1`?
Pf growth 48h: 22%; Shiga toxin inh: -15; Cycloheximide cs: 1; Pf growth 96h: 0%

What do the screens show for `Cc1ccc2nc(SCC(=O)N3CCOCC3)[nH]c2c1`?
Shiga toxin inh: 56*; Cycloheximide cs: 38*; Pf growth 96h: 216%

How did CCCCNC(=O)c1oc2ccc(S(=O)(=O)N3CCCC3)cc2c1C do in these assays?
Pf growth 48h: inconclusive; Shiga toxin inh: -10; Cycloheximide cs: -3; Pf growth 96h: inconclusive

How did Cc1cc(C(=O)CSc2nc3ccc(Cl)cc3[nH]2)c(C)n1C do in these assays?
Pf growth 48h: inconclusive; Shiga toxin inh: 16; Cycloheximide cs: 8; Pf growth 96h: inconclusive

What do the screens show for `CN1CCN(c2ccc(NC(=O)c3ccc(Cl)cc3)cn2)CC1`?
Pf growth 48h: inconclusive; Shiga toxin inh: 23; Cycloheximide cs: 42*; Pf growth 96h: inconclusive

What do the screens show for `CC(=O)Nc1ccc(-c2nc3ccccc3c(=O)o2)cc1`?
Pf growth 48h: 29%; Shiga toxin inh: 20; Cycloheximide cs: -8; Pf growth 96h: inconclusive

What do the screens show for `COC(=O)c1c(C(=O)OC)c(-c2ccc(C(C)(C)C)cc2)n2c1CS(=O)C2` (stereo not given)?
Pf growth 48h: 10µM*; Shiga toxin inh: -9; Cycloheximide cs: 11; Pf growth 96h: inconclusive

Results for O=C(Nc1nnc(C2CC2)s1)C1CC(=O)N(c2ccc3c(c2)OCCO3)C1 (stereo not given) ?
Pf growth 48h: 64%; Shiga toxin inh: 31*; Cycloheximide cs: 31*; Pf growth 96h: 31%

How did CCN(CC)CCN(C(=O)CCS(=O)(=O)c1ccccc1)c1nc2cc3c(cc2s1)OCO3 do in these assays?
Pf growth 48h: -2%; Shiga toxin inh: -3; Cycloheximide cs: -1; Pf growth 96h: 23%

Results for CC[C@H](C)[C@@H](C(=O)NCCCCCCCCCCC(=O)N1CCNCC1)n1cc(CCCCN=C(N)N)nn1 ?
Pf growth 48h: 2.9µM*; Pf growth 96h: 2.3µM*

How did O=C(NC(=S)NCCc1ccccc1)c1ccccc1 do in these assays?
Pf growth 48h: 32%; Shiga toxin inh: 45*; Cycloheximide cs: 18*; Pf growth 96h: 18%

How did CC(C)(C)c1ccc(C(=O)N2CCC(=O)N([C@H](COCc3ccc(Cl)cc3)Cc3ccccc3)CC2)cc1 do in these assays?
Shiga toxin inh: -4; Cycloheximide cs: -2

What do the screens show for `CC(C)NC(=O)CCc1nnc(Cc2cccc(C(F)(F)F)c2)o1`?
Pf growth 48h: 57%; Shiga toxin inh: 92*; Cycloheximide cs: 28*; Pf growth 96h: -19%

How did CC(=O)Oc1ccc(C(=O)NCc2ccco2)cc1 do in these assays?
Pf growth 48h: 0%; Shiga toxin inh: -8; Cycloheximide cs: 1; Pf growth 96h: inconclusive

Results for Cc1ccc(C(=O)CNc2ccc(Cl)cc2)cc1 ?
Pf growth 48h: 98%; Shiga toxin inh: 86*; Cycloheximide cs: 42*; Pf growth 96h: inconclusive

How did CSc1cccc(NC(=S)NC(=O)c2cccnc2)c1 do in these assays?
Pf growth 48h: 6%; Shiga toxin inh: 12; Cycloheximide cs: 10; Pf growth 96h: inconclusive

How did S=c1[nH]nc(CN2CCCC2)n1Cc1ccccc1 do in these assays?
Pf growth 48h: 6%; Shiga toxin inh: -13; Cycloheximide cs: -2; Pf growth 96h: 24%

What do the screens show for `COc1ccc(/C=C/c2ccc(=O)n(Cc3ccccc3)n2)cc1`?
Pf growth 48h: inconclusive; Shiga toxin inh: 25; Cycloheximide cs: 16; Pf growth 96h: inconclusive

What do the screens show for `Cc1ccc(-c2nc(Nc3cccc(C)c3)sc2CC(=O)O)cc1`?
Pf growth 48h: 50%; Shiga toxin inh: 55*; Cycloheximide cs: 27*; Pf growth 96h: -1%

What do the screens show for `O=C(O)CC1=C(c2ccc(F)cc2)CCC1=O`?
Pf growth 48h: -9%; Shiga toxin inh: -7; Cycloheximide cs: -2; Pf growth 96h: 6.6µM*

What do the screens show for `Cc1cc(O)c(-c2cc(C(=O)NCc3ccc4c(c3)OCO4)[nH]n2)cc1C`?
Pf growth 48h: 0%; Shiga toxin inh: 84; Cycloheximide cs: 2; Pf growth 96h: inconclusive

Results for CCC(=O)Nc1cccc(-c2cnc3ccccc3n2)c1 ?
Shiga toxin inh: 36*; Cycloheximide cs: 47*; Pf growth 96h: inconclusive

What do the screens show for `COc1cc(CNCCSc2nnnn2C)cc(Br)c1OCc1ccccc1`?
Pf growth 48h: inconclusive; Shiga toxin inh: -6; Cycloheximide cs: -2; Pf growth 96h: 2%[5.75 µM]

How did c1ccc2oc(-c3csc(NCC4CCCO4)n3)cc2c1 (stereo not given) do in these assays?
Pf growth 48h: 419%; Shiga toxin inh: 74*; Cycloheximide cs: 30*; Pf growth 96h: inactive

What do the screens show for `COc1ccc(C(CNC(=O)Cc2ccccc2Cl)N2CCCCC2)cc1` (stereo not given)?
Pf growth 48h: 4%; Shiga toxin inh: -7; Cycloheximide cs: 2; Pf growth 96h: 4%

How did CCN1/C(=C2\OC(=S)N(C)C2=O)Sc2ccccc21 do in these assays?
Pf growth 48h: 34%; Shiga toxin inh: 40*; Cycloheximide cs: 14*; Pf growth 96h: 21%

How did COc1cc(SC)ccc1C(=O)OCC(=O)NC1CCCCC1 do in these assays?
Pf growth 48h: 12%; Shiga toxin inh: 35; Cycloheximide cs: 60*; Pf growth 96h: 5%

What do the screens show for `COc1cc(C(=O)OCC(=O)Nc2ccc(SC(F)F)cc2)cc(OC)c1OC`?
Pf growth 48h: 3%; Shiga toxin inh: 10; Cycloheximide cs: 3; Pf growth 96h: 0%
